# Compound activity deposited in PubChem BioAssay by The Scripps Research Institute Molecular Screening Center.
# PPARg SRC-3 ag: PPARgamma agonists recruiting SRC-3 coactivator, primary screen, biochemical; Peroxisome proliferator-activated receptor gamma (Homo sapiens), P37231; biochemical PPARgamma/SRC-3 coactivator recruitment assay; activation, % at 8 µM; actives 0.26% (n = 200,000); in the data active = activation above about 23%;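 note: 0% = DMSO and 100% = reference agonist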
# SRC1 TRFRET art: TR-FRET detection interference compounds, primary screen, artefact control for PPARgamma SRC-1 recruitment agonists, biochemical, TR-FRET emission ratio; TR-FRET ratio at 8 µM; actives 0.34% (n = 99,000); AID 1051, 2008; TR-FRET detection artefact counter-screen; hits give high values; in the data active = TR-FRET ratio above about 2300
# PPARg SRC2 recr: agonists of PPARg-SRC-2 recruitment, primary screen, biochemical, HTS | PPARgamma LBD-SRC-2 recruitment | AID 1032, 2008 | actives 0.34% (n = 200,000) | activation, % at 8 µM | Peroxisome proliferator-activated receptor gamma (Homo sapiens), P37231;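 note: 0% = vehicle and 100% = reference agonist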
# SRC3 TRFRET art: TR-FRET detection interference compounds, artefact control for PPARgamma SRC-3 recruitment agonists, biochemical, TR-FRET ratio. TR-FRET artefact counter-screen, PPARgamma/SRC-3 format; hits give high values. TR-FRET ratio at 8 µM. actives 0.39% (n = 99,000). AID 1048, 2008; in the data active = TR-FRET ratio above about 2000
# PPARg SRC-1 ag: PPARgamma agonists recruiting SRC-1 coactivator, primary screen, biochemical; PPARgamma-SRC-1 coactivator recruitment biochemical assay; activation, % at 8 µM; AID 631, 2007; actives 0.41% (n = 200,000); in the data active = activation above about 19%;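 note: 0% = DMSO and 100% = reference agonist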
# SRC2 TRFRET art: TR-FRET signal artefacts, primary screen, artefact control for PPARgamma SRC-2 agonist project, biochemical | TR-FRET artefact counter-screen; hits give high values | TR-FRET ratio at 8 µM | actives 0.4% (n = 200,000); in the data active = TR-FRET ratio above about 2000
# PPARg SRC2 conf: agonists of PPARgamma SRC-2 coactivator recruitment, confirmation, biochemical, HTS; shares compounds with PPARg SRC-3 ag; biochemical SRC-2 recruitment by PPARgamma; activation, % at 8 µM; actives 52% (n = 790); AID 1297, 2008;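 note: 0% = vehicle alone and 100% = reference agonist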
# PPARg SRC1 ag: PPARgamma agonists recruiting SRC-1 coactivator, confirmation, biochemical. shares compounds with PPARg SRC-3 ag. PPARgamma–SRC-1 coactivator recruitment biochemical assay. activation, % at 8 µM. actives 43% (n = 790). AID 1300, 2008; in the data active = activation above about 20%;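 note: 0% = vehicle wells and 100% = reference agonist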
# PPARg SRC3 ag: PPARgamma-driven SRC-3 coactivator recruitment agonists, confirmation, biochemical; shares compounds with PPARg SRC-3 ag; activation, % at 8 µM; biochemical PPARgamma-SRC-3 coactivator recruitment, agonist mode; AID 1301, 2008; actives 29% (n = 790); in the data active = activation above about 24%;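 note: 0% = vehicle wells and 100% = reference agonist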
# Active calls of the source: *; x = no result given. An excerpt weighted towards active compounds, which were near 0.9% of everything screened. Cut-off read from the data, not from the text of the source, unless noted: active = activation above about 22%; inactive = the rest.
SMILES,PPARg SRC-3 ag,SRC1 TRFRET art,PPARg SRC2 recr,SRC3 TRFRET art,PPARg SRC-1 ag,SRC2 TRFRET art,PPARg SRC2 conf,PPARg SRC1 ag,PPARg SRC3 ag
CCCc1nc2ccc(NC(=O)NCCC(=O)OCC)cc2c(=O)n1Cc1cccc(Cl)c1,0,x,5,x,6,1646,x,x,x
S=c1[nH]c(-c2ccccc2)cn1/N=C/c1ccc(Br)cc1,26*,1927,13,1662,30*,1402,12,16,15
ClCc1csc(-c2ccccc2Cl)n1,17,2229,25*,2168*,19,2108*,28*,22*,17
CC(C)OCCCn1c(-c2ccc(Br)cc2)c[nH]c1=S,5,1759,10,1434,7,1671,x,x,x
CCC(OC(=O)c1cc2sccc2n1C)C(=O)NCC1CCCO1 (configuration not stated),11,x,11,x,22*,1531,12,17,17
COc1ccc(C2CC(c3ccc(Br)cc3)=NN2C(=S)Nc2ccccc2)cc1 (configuration not stated),22,2916*,26*,2737*,28*,2406*,44*,39*,26*
C=CCOc1cccc(C2C(C(=O)c3ccc(C)o3)=C(O)C(=O)N2c2nccs2)c1 (configuration not stated),23,x,32*,x,24*,2025*,2,-1,3
COc1ccc(Nc2ccc3c(c2)=NC2(CCCCC2)[N+]=3[O-])cc1,28*,x,19,x,24*,2020*,15,15,10
O=C(Nc1ccccc1F)Nc1cc(S(=O)(=O)N2CCOCC2)ccc1N1CCCC1,-2,1664,9,1572,7,1691,x,x,x
CC(C)Cn1c(N)c(C(=O)COC(=O)CC23CC4CC(CC(C4)C2)C3)c(=O)n(C)c1=O,1,x,2,x,0,1556,x,x,x
C/C(CC(=O)Nc1ccccc1F)=N\NC(=O)Cc1ccc(Cl)cc1,-3,1491,1,1269,-3,1510,x,x,x
CNC(=O)NC(=O)CSc1nc(-c2cccs2)c(C#N)c(=O)[nH]1,31*,3256*,56*,2978*,41*,3062*,43*,29*,30*
CCCCc1cc(=O)oc2cc(C)cc(O)c12,17,x,14,x,7,1941,x,x,x
ClCc1nnc(-c2cc3c(s2)CCCC3)o1,0,1943,4,1645,11,1465,x,x,x
Cn1c(N/N=C/c2c[nH]c3ccccc23)nc2ccccc21,4,x,24*,x,18,1730,12,6,8
Cc1ccc2nc(N3C(=O)C(O)=C(C(=O)c4ccc(C)o4)C3c3cccc(O)c3)sc2c1 (configuration not stated),10,2305,24*,1853,15,1951,4,4,2
CCOC(=O)CSc1cc(=O)n(C)c2cc(Cl)ccc12,97*,x,68*,x,77*,3535*,43*,26*,28*
CNC(=S)N1N=C(c2ccc(Br)cc2)CC1c1ccc(N(C)C)cc1 (configuration not stated),29*,4829*,20,4796*,27*,3604*,41*,29*,26*
O=C(CNS(=O)(=O)c1ccc2ccccc2c1)OCC(=O)c1ccc(Br)s1,69*,x,61*,x,33*,2540*,55*,35*,38*
Cc1cn(S(=O)(=O)c2ccc(Br)c3ccccc23)cn1,52*,x,49*,x,31*,2712*,40*,26*,28*
O=C(CN1CCN(Cc2ccccc2Cl)CC1)N/N=C/C=C/c1ccccc1[N+](=O)[O-],-2,1732,-1,1411,1,1480,x,x,x
CCCCN(CC)C(=O)CSc1cc(=O)n(C)c2ccccc12,74*,x,51*,x,55*,2446*,32*,20*,21
N#Cc1c(-c2cccs2)nc(SCc2ccc(Cl)cc2)[nH]c1=O,24*,3031*,43*,2717*,32*,2686*,36*,25*,24*
CN1CCN(C(=O)c2cc3c(C(F)(F)F)nn(C)c3s2)CC1,-1,x,-1,x,-6,1608,x,x,x
COc1ccc(NC(C)C(=O)N/N=C/c2ccccc2OCc2cccc(Br)c2)cc1 (configuration not stated),37*,1922,8,1450,22*,1675,6,24*,22
SMILES,PPARg SRC-3 ag,SRC1 TRFRET art,PPARg SRC2 recr,SRC3 TRFRET art,PPARg SRC-1 ag,SRC2 TRFRET art,PPARg SRC2 conf,PPARg SRC1 ag,PPARg SRC3 ag
O=C(Nc1ccc2oc(-c3ccncc3)nc2c1)c1ccc(F)cc1,9,1768,7,1522,9,1538,x,x,x
NC(=O)C1(N2CCCCC2)CCN(C(=S)Nc2cc(F)cc(F)c2)CC1,-1,1782,0,1568,3,1408,x,x,x
Cc1ccccc1NC(=S)N(CCCN1CCCCC1)Cc1ccco1,0,1866,-4,1580,-4,1704,x,x,x
CCOC(=O)Nc1c(C(=O)OC)[nH]c2cc(OC)ccc12,3,x,-3,x,2,1735,x,x,x
CCCOc1ccc(C2C(C(=O)c3ccco3)=C(O)C(=O)N2CCCn2ccnc2)cc1 (configuration not stated),24,x,14,x,19*,1725,10,5,9
Cc1cc(N2C(=O)C(O)=C(C(=O)c3cccs3)C2c2cccc(O)c2)no1 (configuration not stated),-4,x,6,x,-2,1443,x,x,x
Cc1cc(NC(=O)COc2ccc3oc4ccccc4c3c2)no1,11,x,21,x,27*,1701,12,13,7
CCCCC#Cc1ccccc1CC(=O)Nc1ccccc1,-2,1573,4,1581,2,1474,x,x,x
Cc1c(Cl)c(-c2n[nH]c(=S)n2-c2ccc(F)cc2)nn1C,48*,x,31*,x,33*,2050*,28*,17,19
